Results from PubChem BioAssay.
Calls of active or inactive are those of the source. Unless noted, how the calls were made is not given here.

Assays:
[1] = compounds binding Alexa647 anti-His antibody – biochemical, small-molecule microarray, 635 nm fluorescence, artefact control for SMM control protein annotation, primary screen (AID 1128); settings: higher = more signal;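 further: score merges feature fluorescence with signal-to-noise for each printed compound spot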
[2] = test system: Human papillomavirus type 1a E7 protein (residues 1-88); test: HPV1a E7 small-molecule binders, primary screen, biochemical, small-molecule microarray, residues 1-88, 635 nm (AID 1129); settings: small-molecule microarray binding, fluorescence 635 nm; higher = more signal
[3] = biological target: Focal adhesion kinase 1 (Homo sapiens) (UniProt Q05397); test: PTK2 protein binding on printed compound slides – biochemical, small-molecule microarray, 635/667 nm fluorescence, BSA, DTT, primary screen (AID 1130); settings: 635 nm fluorescence, higher = more signal;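 further: composite of spot emission at 667 nm and signal to noise over triplicate slides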
Focal adhesion kinase 1 (Homo sapiens), sequence (Q05397 whole entry, looked up): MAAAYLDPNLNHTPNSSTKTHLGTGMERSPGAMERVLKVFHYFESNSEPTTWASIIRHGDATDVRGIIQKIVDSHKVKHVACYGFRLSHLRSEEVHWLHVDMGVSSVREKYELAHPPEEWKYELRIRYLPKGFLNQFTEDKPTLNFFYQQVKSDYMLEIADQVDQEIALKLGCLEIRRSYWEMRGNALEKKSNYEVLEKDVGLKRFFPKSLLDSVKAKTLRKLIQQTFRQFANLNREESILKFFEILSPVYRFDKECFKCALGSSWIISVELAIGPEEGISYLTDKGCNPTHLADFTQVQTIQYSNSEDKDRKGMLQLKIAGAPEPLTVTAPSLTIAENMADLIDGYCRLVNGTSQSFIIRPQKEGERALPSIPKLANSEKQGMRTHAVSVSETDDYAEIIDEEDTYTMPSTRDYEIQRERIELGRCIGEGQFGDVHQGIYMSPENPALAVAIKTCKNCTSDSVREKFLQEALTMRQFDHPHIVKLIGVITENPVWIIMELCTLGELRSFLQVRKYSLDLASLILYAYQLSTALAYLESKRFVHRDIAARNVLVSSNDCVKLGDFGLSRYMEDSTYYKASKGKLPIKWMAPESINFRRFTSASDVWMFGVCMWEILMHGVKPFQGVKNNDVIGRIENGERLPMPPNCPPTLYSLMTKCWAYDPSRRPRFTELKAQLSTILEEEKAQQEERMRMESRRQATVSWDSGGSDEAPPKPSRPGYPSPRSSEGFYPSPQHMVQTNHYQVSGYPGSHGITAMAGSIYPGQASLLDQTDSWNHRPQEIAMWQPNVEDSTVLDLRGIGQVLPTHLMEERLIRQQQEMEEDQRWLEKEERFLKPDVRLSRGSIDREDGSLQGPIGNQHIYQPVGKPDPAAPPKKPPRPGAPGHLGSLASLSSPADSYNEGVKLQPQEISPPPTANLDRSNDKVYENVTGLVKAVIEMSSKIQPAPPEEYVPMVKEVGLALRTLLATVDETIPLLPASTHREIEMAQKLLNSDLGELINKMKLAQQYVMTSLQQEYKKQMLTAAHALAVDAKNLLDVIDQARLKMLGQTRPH

[4] = test system: Fibrinogen (Alexa647-labelled); test: Alexa647-fibrinogen binding to printed small molecules – biochemical, small-molecule microarray, 635/667 nm fluorescence, artefact control for SMM control-protein annotation, profiling panel (AID 1131); settings: fibrinogen-A647 binding fluorescence, higher = more signal;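 further: z-score merges 667 nm fluorescence with per-spot signal-to-noise over triplicate slides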
[5] = biological target: Follistatin (Homo sapiens) (UniProt P19883); test: FST protein binding to printed compounds – biochemical, small-molecule microarray, 635/667 nm fluorescence, primary screen (AID 1132); settings: 635 nm fluorescence, higher = more signal
Follistatin (Homo sapiens), sequence (P19883 whole entry, looked up): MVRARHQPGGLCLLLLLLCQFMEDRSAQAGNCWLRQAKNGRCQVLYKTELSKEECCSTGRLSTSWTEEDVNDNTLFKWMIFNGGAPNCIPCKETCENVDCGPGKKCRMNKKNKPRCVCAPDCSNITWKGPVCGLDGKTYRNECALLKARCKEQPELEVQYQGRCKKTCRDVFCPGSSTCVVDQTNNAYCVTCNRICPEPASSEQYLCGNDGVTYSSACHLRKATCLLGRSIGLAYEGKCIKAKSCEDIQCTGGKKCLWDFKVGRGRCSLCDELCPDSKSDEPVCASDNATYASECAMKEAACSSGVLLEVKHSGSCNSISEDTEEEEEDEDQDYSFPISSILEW

[6] = biological target: Fibroblast growth factor 2 (Homo sapiens) (UniProt P09038); test: basic fibroblast growth factor binding to printed compounds – biochemical, small-molecule microarray, 635/667 nm fluorescence, primary screen (AID 1133); settings: FGF2, fluorescence 635/667, higher = more signal
Fibroblast growth factor 2 (Homo sapiens), sequence (P09038 whole entry, looked up): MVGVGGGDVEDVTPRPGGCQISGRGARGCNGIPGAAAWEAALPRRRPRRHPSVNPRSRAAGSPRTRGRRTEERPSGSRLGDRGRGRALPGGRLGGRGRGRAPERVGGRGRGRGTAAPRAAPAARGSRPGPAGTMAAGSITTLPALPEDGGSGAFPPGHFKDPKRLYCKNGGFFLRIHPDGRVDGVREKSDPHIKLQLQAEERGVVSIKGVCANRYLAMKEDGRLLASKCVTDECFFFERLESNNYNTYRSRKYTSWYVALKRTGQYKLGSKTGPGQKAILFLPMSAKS

[7] = JC-1 mitochondrial potential readout, lung cancer cells – cell-based, A549, JC-1 fluorescence, basal, 24 h, 100 nL, profiling panel (AID 1138); settings: higher = more signal;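 further: A549 lung adenocarcinoma cells under basal conditions with no added stimulus; test concentration not given here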
[8] = test system: Lefty1; test: Lefty1 protein binding to printed compounds – biochemical, small-molecule microarray, 635/667 nm fluorescence, primary screen (AID 1139); settings: fluorescence 635/667, higher = more signal
[9] = test system: wheat germ agglutinin (Triticum aestivum), Alexa647-labelled; test: Alexa647-WGA lectin binding to printed small molecules – biochemical, small-molecule microarray, 635/667 nm fluorescence, artefact control for SMM control-protein annotation, profiling panel (AID 1140); settings: WGA-A647 binding, 635 nm fluorescence, higher = more signal;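 further: score merges 667 nm feature emission with signal to noise over triplicate slides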
[10] = biological target: Luciferin 4-monooxygenase (Photinus pyralis) (UniProt P08659); test: inhibition of purified Photinus pyralis luciferase – biochemical, luminescence, purified enzyme, 2006 set, primary screen (AID 1141); settings: purified firefly luciferase, SteadyGlo luminescence, 30 min; higher = more signal, called active from +8 up or from −8 down;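 further: cell-free assay with purified firefly luciferase at 100 ng per well in PBS; test concentration not given here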
Luciferin 4-monooxygenase (Photinus pyralis), sequence (P08659 whole entry, looked up): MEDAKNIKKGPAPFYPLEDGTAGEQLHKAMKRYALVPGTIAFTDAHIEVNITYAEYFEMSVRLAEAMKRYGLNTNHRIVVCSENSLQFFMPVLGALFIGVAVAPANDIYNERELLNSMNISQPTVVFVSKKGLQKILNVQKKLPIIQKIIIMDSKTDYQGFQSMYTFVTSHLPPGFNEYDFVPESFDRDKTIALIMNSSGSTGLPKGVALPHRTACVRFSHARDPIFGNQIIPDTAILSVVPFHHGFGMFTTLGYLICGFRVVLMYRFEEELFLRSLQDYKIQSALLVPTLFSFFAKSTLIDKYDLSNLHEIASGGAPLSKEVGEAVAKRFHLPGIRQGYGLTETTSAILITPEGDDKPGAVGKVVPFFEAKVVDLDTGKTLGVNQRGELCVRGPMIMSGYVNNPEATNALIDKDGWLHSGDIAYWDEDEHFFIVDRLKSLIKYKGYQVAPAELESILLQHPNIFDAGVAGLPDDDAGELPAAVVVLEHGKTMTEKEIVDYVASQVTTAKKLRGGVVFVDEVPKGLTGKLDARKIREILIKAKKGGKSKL

[11] = test system: Wnt5a (protein binding on small-molecule microarray); test: small molecules binding Wnt5a protein – biophysical, small-molecule microarray, 635/667 nm fluorescence, primary screen (AID 1142); settings: 635 nm fluorescence, higher = more signal;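 further: fluorescence read at 667 nm with signal to noise per printed feature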
[12] = ATP-based viability of Huh7 replicon cells – cell-based, CellTiter-Glo luminescence, basal, 48 h, cytotoxicity control for HCV replication inhibitor project, primary screen (AID 1143); settings: higher = more signal, called active from +8 up or from −8 down;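 further: Huh7 hepatoma cells carrying a hepatitis C replication reporter with no stimulus; test concentration not given here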
[13] = Pseudomonas biofilm growth suppression – PAO1 strain, BacTiter-Glo luminescence, LB-PBS, primary screen (AID 1144); settings: P. aeruginosa PAO1 biofilm, 12 h, higher = more signal
[14] = basal CRE-LacZ reporter activity in PC12 – cell-based, unstimulated, primary screen (AID 1145); settings: no forskolin, luminescence, 4.5 h, higher = more signal, called active from +8 up or from −8 down
[15] = forskolin-driven CRE-LacZ activity in PC12 – cell-based, CRE-LacZ reporter, forskolin-stimulated, primary screen (AID 1146); settings: luminescence, 4.5 h, higher = more signal, called active from +8 up or from −8 down;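 further: PC12 cells with 6xCRE LacZ reporter stimulated by forskolin 10 µM; beta-galactosidase reporter signal reflecting CREB driven transcription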
[16] = biological target: Streptavidin (Streptomyces avidinii) (UniProt P22629); test: compounds binding control protein streptavidin – biophysical, small-molecule microarray, 635/667 nm fluorescence, artefact control for SMM compound annotation, primary screen (AID 1147); settings: higher = more signal;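 further: signal reflects streptavidin binding to arrayed compounds as a control protein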
Streptavidin (Streptomyces avidinii), sequence (P22629 whole entry, looked up): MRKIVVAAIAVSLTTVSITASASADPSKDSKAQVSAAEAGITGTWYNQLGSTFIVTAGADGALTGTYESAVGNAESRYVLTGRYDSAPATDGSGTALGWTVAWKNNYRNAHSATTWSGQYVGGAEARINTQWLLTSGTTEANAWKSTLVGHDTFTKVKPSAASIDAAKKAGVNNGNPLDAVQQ

[17] = probe aInhba binding on compound microarray – biochemical, small-molecule microarray, 635/667 nm fluorescence, primary screen (AID 1148); settings: higher = more signal;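 further: score merges 667nm spot fluorescence with signal-to-noise for antibody binding to printed compounds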
[18] = biological target: Torsin-1A (Homo sapiens) (UniProt O14656); test: TOR1A wild-type binding on microarray – cell lysate, small-molecule microarray, lysate, 635/667 nm, primary screen (AID 1149); settings: COS7 hTOR1A-WT lysate, 635 nm fluorescence, higher = more signal
Torsin-1A (Homo sapiens), sequence (O14656 whole entry, looked up): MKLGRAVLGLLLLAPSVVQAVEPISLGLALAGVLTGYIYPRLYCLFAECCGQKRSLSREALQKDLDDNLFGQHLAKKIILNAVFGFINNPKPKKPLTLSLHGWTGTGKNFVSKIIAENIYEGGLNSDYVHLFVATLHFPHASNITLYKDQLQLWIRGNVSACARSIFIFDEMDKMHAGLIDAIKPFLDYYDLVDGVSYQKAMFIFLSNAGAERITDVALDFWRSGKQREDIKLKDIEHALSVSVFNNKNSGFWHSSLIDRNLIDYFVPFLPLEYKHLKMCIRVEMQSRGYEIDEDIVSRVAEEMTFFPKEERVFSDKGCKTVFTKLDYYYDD

[19] = biological target: Torsin-1A (Homo sapiens) (UniProt O14656); test: torsin A mutant lysate binding on microarrays – cell lysate, small-molecule microarray, COS7 lysate, 635/667 nm fluorescence, primary screen (AID 1150); settings: COS7 hTOR1A mutant lysate, 635 nm fluorescence, higher = more signal;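 further: score pools 667 nm emission and signal to noise measuring lysate protein binding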
[20] = test system: Sonic hedgehog protein (Shh); test: Sonic hedgehog microarray binding compounds – biochemical, small-molecule microarray, 635/667 nm fluorescence, primary screen (AID 1151); settings: 635 nm fluorescence, higher = more signal;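 further: Shh protein binding to compounds spotted on small-molecule microarray slides; score combines spot fluorescence intensity with signal-to-noise across triplicate slides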

| SMILES | composite z-score [1] | composite z-score [2] | composite z-score [3] | composite z-score [4] | composite z-score [5] | composite z-score [6] | z-score [7] | composite z-score [8] | composite z-score [9] | z-score [10] | composite z-score [11] | z-score [12] | z-score [13] | z-score [14] | z-score [15] | composite z-score [16] | composite z-score [17] | composite z-score [18] | composite z-score [19] | composite z-score [20] |
| --- | --- | --- | --- | --- | --- | --- | --- | --- | --- | --- | --- | --- | --- | --- | --- | --- | --- | --- | --- | --- |
| COCC1=C([C@H](O)CCc2ccccc2)[C@H](CO)[C@@H]2C(=O)N(Cc3ccccc3)C(=O)[C@@H]2C1 | -0.219 | -0.0814 | 0.0916 | 0.292 | 0.444 | 0.0451 | 0.68 | 0.448 | 0.131 | 0.24 (inactive) | 0.0713 | -0.979 (inactive) | -0.771 (inactive) | 0.586 (inactive) | -0.0417 (inactive) | -0.0218 | -0.0759 | -0.305 | 0.767 | 1.03 |
| COc1ccc([Si](C)(C)[C@H]2[C@H](CCO)O[C@@]3(C(=O)N(Cc4cccc(N5C(=O)c6cccc7cccc5c67)c4)c4ccccc43)[C@@H]2C)cc1 | 0.86 | 0.586 | 1.02 | 0.53 | -0.16 | -0.23 | 0.325 | -0.0439 | 0.563 | 0.669 (inactive) | 0.346 | -6.95 (inactive) | 0.0998 (inactive) | -0.011 (inactive) | -1.37 (inactive) | 0.343 | -0.176 | -0.697 | -0.318 | 0.329 |
| [N-]=[N+]=NCc1ccccc1C[C@]1(C(N)=O)N=C(c2ccc(OCCCO)cc2)O[C@H]1c1ccccc1N=[N+]=[N-] | 2.21 | 1.19 | 0.394 | 0.751 | 0.847 | -0.386 | -0.542 | 0.0874 | 1.03 | -10.3 (active) | 0.451 | -1.84 (inactive) | -0.43 (inactive) | -0.254 (inactive) | 0.248 (inactive) | 0.978 | 0.0906 | 0.0331 | 0.652 | -0.413 |
| COC(=O)[C@@]1(Cc2ccc(F)cc2)[C@H]2c3cc(C(=O)N4CCCC4)n(Cc4ccc(Cl)c(C(F)(F)F)c4)c3C[C@H]2CN1C(=O)c1ccccc1 | 2.45 | 1.23 | 0.777 | 1.01 | 1.08 | -0.716 | 0.815 | -0.862 | 1.22 | 1.18 (inactive) | 1.99 | -2.95 (inactive) | 0.678 (inactive) | 0.204 (inactive) | 1.49 (inactive) | 2.28 | 1.35 | 0.0817 | 0.51 | -0.239 |
| [N-]=[N+]=NCc1ccccc1C[C@]1(C(=O)NCc2ccccc2)COC(c2ccc(OCCCO)cc2)=N1 | 0.519 | 1.16 | 1.11 | 0.948 | 0.101 | 0.661 | -0.221 | -0.0991 | 0.762 | -0.169 (inactive) | -0.0113 | -5.27 (inactive) | 0.664 (inactive) | 1.72 (inactive) | 0.232 (inactive) | 0.469 | 0.0301 | -0.328 | 0.784 | -1.13 |
